Assay [1] is described as follows: qHTS assay to identify small molecule antagonists of the estrogen related receptor (ERR) signaling pathway from Tox21 library - cell viability counter screen (AID 1224834). Also: nearly all actives have a fitted effect of over 30% in size. Put shortly:
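ERR reporter cells were plated 6 h before compound addition, then exposed to test compounds in DMSO for 17.5 h at 37 C. Viability was read as CellTiter-Fluor fluorescence after a 30-minute incubation at 37 C.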

The target of assay [2] is Luciferin 4-monooxygenase (Photinus pyralis) (UniProt P08659). The experiment in a line: qHTS assay to identify small molecule inhibitors of firefly luciferase (AID 1224835). Also: nearly all actives have a fitted effect of over 25% in size. Also: potency is read from the fitted curve at half-maximal effect. Put shortly:
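Biochemical qHTS: compounds run as interplate titrations against purified firefly enzyme, with D-luciferin and ATP each at its KM concentration. Light output recorded by CCD imaging.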

Assay [3] can be described thus: qHTS assay to identify small molecule agonists of the constitutive androstane receptor (CAR) signaling pathway - cell viability counter screen (AID 1224836). Also: nearly all actives have a fitted effect of over 45% in size. The method in brief:
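Using CellTiter-Fluor, viability of HepG2 cells harbouring hCAR and CYP2B6-2.2kb was measured following 23 h incubation with a 15-concentration compound series plus PK11195 (0.75 uM final).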
A general note: In qHTS, concentration-response curves come from the screen itself.

Assay [4] is described as follows: qHTS assay to identify small molecule antagonists of the constitutive androstane receptor (CAR) signaling pathway - cell viability counter screen (AID 1224837). Also: nearly all actives have a fitted effect of over 45% in size. The method in brief: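 HepG2 cells stably expressing hCAR and a CYP2B6-2.2kb reporter were plated and pre-incubated 4 hr at 37 C/5% CO2, then given compounds at 15 concentrations plus 50 nM CITCO (final). After 23 hr, viability was read by CellTiter-Fluor fluorescence.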

Assay [5] has as its target Nuclear receptor subfamily 1 group I member 3 (Homo sapiens) (UniProt Q14994). The experiment in a line: qHTS assay to identify small molecule antagonists of the constitutive androstane receptor (CAR) signaling pathway (AID 1224838). Also: nearly all actives have a fitted effect of over 40% in size. Put shortly: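 HepG2 cells stably co-transfected with hCAR and a CYP2B6-2.2kb luciferase reporter were seeded 4 h before compound addition at 15 concentrations. Cells were stimulated with 50 nM CITCO (final) for 24 h at 37 C; luciferase luminescence was then read.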

Assay [6] has the same target. The experiment in a line: qHTS assay to identify small molecule agonists of the constitutive androstane receptor (CAR) signaling pathway (AID 1224839). Also: nearly all actives have a fitted effect of over 15% in size. Also: potency is read from the fitted curve at half-maximal effect. Put shortly: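 Double-stable HepG2 cells (hCAR, CYP2B6-2.2kb) seeded 4 h before compound addition. Exposure 24 h with 0.75 uM PK11195 final. Luciferase detected by ONE-Glo.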
Assay [7] can be described thus: qHTS assay to identify small molecule antagonists of the estrogen related receptor signaling pathway with the pleiotropic PPARgamma coactivator (PGC) from Tox21 10K library - cell viability counter screen (AID 1224840; active = well fitted cell-killing curve with a large enough effect in the repeat runs, not every such curve was filed as active; also: nearly all actives have a fitted effect of over 40% in size). The method in brief: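 PGC/ERR cells were seeded at 2,000 cells/well and left 6 hours at 37 C/5% CO2 before pin-tool addition of compounds in DMSO. After 17.5 hours at 37 C, CellTiter-Fluor was added and fluorescence read 30 minutes later.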

The nature of assay [8]: qHTS assay to identify small molecule antagonists of the estrogen related receptor signaling pathway with the pleiotropic PPARgamma coactivator (PGC) from Tox21 10K library (AID 1224841; call rule not given here; also: actives are mostly falling curves and most rising ones were filed inactive; nearly all actives have a fitted effect of over 50% in size; also: potency is read from the fitted curve at half-maximal effect). The method in brief:
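PGC/ERR reporter cells were seeded at 2,000 cells/well and held 6 hours at 37 C/5% CO2 before pin-tool addition of compounds in DMSO. After 18 hours at 37 C, One-Glo was added and luminescence read after 30 minutes at room temperature.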

The nature of assay [9]: qHTS assay to identify small molecule agonists of the estrogen related receptor signaling pathway with the pleiotropic PPARgamma coactivator (PGC) from Tox21 10K library (AID 1224842). Also: nearly all actives have a fitted effect of over 15% in size. The method in brief: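 PGC/ERR reporter cell line, 2,000 cells per well, incubated 6 h at 37 C before 23 nL compound in DMSO was added. After 18 h at 37 C, One-Glo luminescence read following 30 min at room temperature.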

For assay [10], the target named is Thyrotropin receptor (Homo sapiens) (UniProt P16473). As to the kind of experiment: qHTS assay to identify small molecule agonists of the thyroid stimulating hormone receptor (TSHR) signaling pathway (AID 1224843; calls by dose curve; also: nearly all actives have a fitted effect of over 45% in size). Put shortly: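 TSHR-HEK293 cells in agonist mode, 30 min room-temperature step, then cAMP measured by competitive HTRF (cAMP-d2 with anti-cAMP cryptate) after 1 h at room temperature. Tested at 15 concentrations in triplicate.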

A short description of assay [11]: qHTS assay to identify small molecule agonists of the hypoxia (HIF-1) signaling pathway - cell viability counter screen (AID 1224844; calls by dose curve; also: nearly all actives have a fitted effect of over 50% in size). The method in brief: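 HRE-bla ME-180 cells in medium with 0.5% dialyzed FBS were preincubated 5 hrs at 37C, exposed to compounds for 17 hrs, then viability was read as CellTiter-Glo luminescence after 30 min at room temperature, in the reporter wells.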

A short description of assay [12]: qHTS assay to identify small molecule agonists of the hypoxia (HIF-1) signaling pathway (AID 1224846; active = well fitted activation curve with a large enough effect in the signal ratio in the repeat runs, not every such curve was filed as active; the % refers to the signal ratio). The method in brief: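 HRE-bla ME-180 cells (beta-lactamase reporter under hypoxia response element) were plated at 2,000 cells/well in medium with 0.5% dialyzed FBS, rested 5 hrs, then given compounds in DMSO for 17 hrs at 37C, 5% CO2. Reporter induction was read with CCF4-AM FRET substrate.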

The nature of assay [13]: qHTS assay to identify small molecule antagonists of the estrogen related receptor (ERR) signaling pathway from Tox21 library (AID 1224848). Also: nearly all actives have a fitted effect of over 50% in size. Also: potency is read from the fitted curve at half-maximal effect. The method in brief: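 ERR reporter cell line (from NTP) seeded 2,000 cells/well, rested 6 h at 37 C/5% CO2, then pin-dosed with compounds in DMSO. After 18 h at 37 C, ONE-Glo added; luminescence read after 30 min at room temperature.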

Assay [14] in a line: qHTS assay to identify small molecule agonists of the estrogen related receptor (ERR) signaling pathway from Tox21 library (AID 1224849; calls by dose curve; also: nearly all actives have a fitted effect of over 15% in size). Particulars: ERR reporter cell line, ONE-Glo luciferase, 18 h; at 92.4 µM (top of the series). Put shortly: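 ERR reporter cell line (NTP) seeded, rested 6 h at 37 C/5% CO2, then pinned with Tox21 compounds in DMSO. After 18 h at 37 C, ONE-Glo luciferase luminescence was read following 30 min at room temperature.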

Assay [15] is described as follows: qHTS RealTime-Glo MT Cell Viability Assay in HepG2 cells - 24 hour (AID 1224867). Also: nearly all actives have a fitted effect of over 50% in size. Put shortly: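 Compound treatment began 5 h after plating HepG2 cells (600/well) with NanoLuc luciferase and prosubstrate. Plates stayed at 37 C for 40 h; luminescence was captured at six time points, 0 h through 40 h.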
The nature of assay [16]: A CellTox Green Cytotoxicity Assay to monitor cytotoxicity in HEK293 cells - 0 hour (AID 1224869). Also: nearly all actives have a fitted effect of over 50% in size. The method in brief:
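HEK293 cells premixed with CellTox Green dye were seeded at 600 cells/well and left 5 h at 37 C/5% CO2 before pin transfer of 23 nL compound in DMSO. Fluorescence from dye bound to dead-cell DNA was read during 40 h treatment.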

Assay [17] in a line: qHTS assay to identify small molecule agonists of H2AX - cell viability counter screen (AID 1224847; calls by dose curve; also: top concentration of the series differs between compounds; nearly all actives have a fitted effect of over 30% in size). The method in brief:
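Quantitative HTS viability measurement: CHO-K1 wild-type cells in serum (10% FBS) medium, short 3 hr drug exposure at 37C with 0.76% DMSO, CellTiter-Glo luminescent detection.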

Assay [18] in a line: qHTS RealTime-Glo MT Cell Viability Assay in HEK293 cells - 32 hour (AID 1224868). Put shortly:
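Quantitative high-throughput screen of the Tox21 10K library in HEK293: cells and RealTime-Glo reagents plated together, compound added at 5 h, luminescence monitored through 40 h at 37 C.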

Assay [19] can be described thus: qHTS assay to identify small molecule agonists of H2AX (AID 1224845; active = well fitted activation curve with a large enough effect in the signal ratio in the repeat runs, not every such curve was filed as active; the % refers to the signal ratio). The method in brief: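 Wild-type CHO-K1 cells, plated overnight, exposed 3hr at 37C to 15 concentrations (0.76% DMSO final). Lysed, then HTRF anti-pH2AX (S139) cryptate and anti-H2AX-d2 antibodies, 24 hr room temperature; 665/620 nm emission read.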

Where “and” joins values, the source holds several entries; their conditions need not be identical. Equal entries are not always repeated. A number with no mark means an inactive call. Results filed as inconclusive are left out. Calls of active or inactive are those of the source. Unless noted, calls follow the shape of the dose curve; as a rule, active = well fitted curve in the direction sought with a large enough effect in the repeat runs; inconclusive = weak or mixed curves; inactive = no such curve, though single readings can be large; an effect the other way counts as inactive or inconclusive.
% is scaled to controls: 0 for no effect and ±100 for the full control effect.

Chain of Thyrotropin receptor (Homo sapiens) (P16473 whole entry, looked up): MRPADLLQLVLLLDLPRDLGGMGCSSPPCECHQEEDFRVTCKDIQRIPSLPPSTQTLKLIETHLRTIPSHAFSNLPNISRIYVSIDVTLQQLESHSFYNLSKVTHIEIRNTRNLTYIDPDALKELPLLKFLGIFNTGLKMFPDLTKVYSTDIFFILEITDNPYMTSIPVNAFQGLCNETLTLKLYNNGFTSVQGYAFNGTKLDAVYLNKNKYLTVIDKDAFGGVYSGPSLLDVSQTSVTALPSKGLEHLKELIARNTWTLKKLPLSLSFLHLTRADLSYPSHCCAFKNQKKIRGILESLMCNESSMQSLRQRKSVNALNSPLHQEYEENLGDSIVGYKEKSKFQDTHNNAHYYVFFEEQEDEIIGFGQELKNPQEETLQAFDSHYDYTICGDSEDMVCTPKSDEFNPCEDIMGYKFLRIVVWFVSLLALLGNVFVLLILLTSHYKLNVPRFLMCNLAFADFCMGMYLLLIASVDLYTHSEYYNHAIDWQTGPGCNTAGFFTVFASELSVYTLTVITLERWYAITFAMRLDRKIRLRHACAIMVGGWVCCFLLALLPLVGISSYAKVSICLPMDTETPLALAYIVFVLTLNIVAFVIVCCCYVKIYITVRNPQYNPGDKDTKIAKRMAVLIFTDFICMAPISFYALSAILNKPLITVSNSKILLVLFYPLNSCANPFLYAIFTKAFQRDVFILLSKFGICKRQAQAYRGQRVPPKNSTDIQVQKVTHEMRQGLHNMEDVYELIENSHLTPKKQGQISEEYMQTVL
Chain of Luciferin 4-monooxygenase (Photinus pyralis) (P08659 whole entry, looked up): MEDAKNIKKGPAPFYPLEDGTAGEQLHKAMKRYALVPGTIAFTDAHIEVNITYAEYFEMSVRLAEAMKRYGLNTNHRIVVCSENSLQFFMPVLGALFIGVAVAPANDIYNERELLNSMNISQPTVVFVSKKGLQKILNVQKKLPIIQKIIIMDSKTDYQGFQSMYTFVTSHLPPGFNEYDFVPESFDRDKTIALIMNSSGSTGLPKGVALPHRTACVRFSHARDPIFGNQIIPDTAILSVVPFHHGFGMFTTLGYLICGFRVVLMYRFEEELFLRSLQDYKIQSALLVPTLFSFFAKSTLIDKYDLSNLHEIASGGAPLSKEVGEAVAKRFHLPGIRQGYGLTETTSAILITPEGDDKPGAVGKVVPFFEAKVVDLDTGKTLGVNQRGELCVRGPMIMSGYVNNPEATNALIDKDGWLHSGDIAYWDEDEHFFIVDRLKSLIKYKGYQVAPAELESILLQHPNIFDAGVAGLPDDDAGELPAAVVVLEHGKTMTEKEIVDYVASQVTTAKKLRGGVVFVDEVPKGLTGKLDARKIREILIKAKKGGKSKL
Chain of Nuclear receptor subfamily 1 group I member 3 (Homo sapiens) (Q14994 whole entry, looked up): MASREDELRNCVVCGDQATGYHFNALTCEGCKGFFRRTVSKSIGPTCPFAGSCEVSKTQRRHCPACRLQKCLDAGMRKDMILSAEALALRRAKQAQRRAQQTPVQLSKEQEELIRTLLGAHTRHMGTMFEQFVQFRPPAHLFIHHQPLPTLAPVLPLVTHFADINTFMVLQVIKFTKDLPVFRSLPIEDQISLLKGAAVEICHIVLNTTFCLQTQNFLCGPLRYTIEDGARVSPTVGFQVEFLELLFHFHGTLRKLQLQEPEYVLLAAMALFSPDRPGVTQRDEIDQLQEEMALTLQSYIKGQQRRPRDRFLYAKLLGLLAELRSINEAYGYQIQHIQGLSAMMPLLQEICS

For the molecule `Oc1ccc(-c2ccccc2)cc1`, the Potency result in assay [1], in assay [3], in [4], in assay [5], in assay [7] and in assay [8] was “inactive” throughout. The Potency entry in assay [9], in assay [10], in [11], in [13], in assay [15] and in [16] was “inactive” in each case. Also, the Potency is 39.4 µM (active) and 39.9 µM (active) in assay [2]; 53.8 µM (active) and 54.5 µM (active) in assay [6]. Also, the molecule was classed as inactive in assay [12]. Besides, in assay [14], the activity change, positive = activation was 1.81%.
As to `Nc1ccc(Cl)c(Cl)c1`, the Potency result in assay [1], in assay [2], in [3], in [4], in assay [5] and in [6] was “inactive” each time. The Potency result in [7], in [8], in assay [9], in assay [10], in assay [11] and in assay [17] was “inactive” throughout. The Potency result in assay [15], in assay [18] and in assay [16] was “inactive” each time. Also, in [12], the outcome was inactive. Also, in assay [13], the Potency is 21.7 µM (active). Also, in assay [14], the activity change, positive = activation was -24.9% and -36.3%.
`Nc1c(Cl)cc([N+](=O)[O-])cc1Cl`: the Potency result in assay [1], in assay [2], in [3], in [4], in assay [5] and in assay [6] was “inactive” throughout. In addition, the Potency entry in assay [7], in assay [9], in [11], in assay [17], in [15] and in assay [18] was “inactive” in each case. The Potency entry in assay [16] was “inactive”. In addition, the Potency in [8] is 48.9 µM (active) and 27.3 µM (active); in assay [13] it was 30.8 µM (active) and 24.3 µM (active). Also, the result in assay [12] was inactive. Moreover, in [14], the activity change, positive = activation is -38.6% and -54.4%.
As to `COC(=O)c1sccc1S(=O)(=O)NC(=O)Nc1nc(C)nc(OC)n1`, the Potency result in assay [1], in assay [2], in [3], in assay [4], in assay [5] and in [6] was “inactive” in each case. Further, the Potency entry in [7], in [10], in [11], in assay [19], in assay [17] and in assay [15] was “inactive” each time. In addition, the Potency result in assay [18] and in [16] was “inactive” in each case. In assay [12], the call was inactive.
As to `C=C(C)C(=O)OCC1CO1` (configuration not stated), the Potency entry in assay [1], in assay [2], in assay [3], in assay [4], in assay [5] and in assay [6] was “inactive” each time. Moreover, the Potency entry in assay [7], in [8], in assay [9], in assay [10], in [11] and in assay [19] was “inactive” throughout. The Potency entry in assay [17], in [13], in [15], in assay [18] and in assay [16] was “inactive” in each case. The result in [12] was inactive. Besides, in assay [14], the activity change, positive = activation was -2.17% and 2.32%.
`CCC(C)c1ccc(O)cc1` (configuration not stated): the Potency entry in assay [1], in assay [3], in [4], in assay [5], in assay [6] and in assay [7] was “inactive” each time. In addition, the Potency entry in assay [8], in [9], in assay [11], in [19], in assay [13] and in assay [15] was “inactive” in each case. In addition, the Potency entry in assay [18] and in assay [16] was “inactive” throughout. Besides, the Potency in assay [2] is 71.6 µM (active). The molecule was classed as inactive in assay [12]. The activity change, positive = activation in assay [14] was -5.15% and 5.69%.

These data come from PubChem BioAssay (Tox21).
